From PubChem BioAssay (NCI)
Compounds without any hit were thinned out: in the full panel of roughly 83,000, 20% have a hit.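 Interpretation: 100, growth as untreated; towards 0, rising growth inhibition; 0, no net growth; 0 to -100, cell death. Compounds scoring below 10 were considered active.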 Activity calls are given as the source filed them.

System: SW-620 colon
Experiment: NCI-60 one-dose screen, 48 h (100 = growth as untreated, 0 = no growth, -100 = all killed)
Settings: 10 µM unless noted

Structure (SMILES) | growth
COc1cc(OC)c(S(N)(=O)=O)cc1C(C)=O | 113% (inactive)
O=S(=O)(Nc1ccc2c(c1)OCO2)c1ccc(-c2cnc(C3CC3)o2)cc1 | 21.2% (inactive)
COc1cccc2c1CN(C(=O)c1ccc(O)c(C(=O)N3Cc4ccc(OCCC[P+](c5ccccc5)(c5ccccc5)c5ccccc5)cc4C3)c1)C2 | 70.5% (inactive)
O=S(=O)(Nc1ccc(I)cc1Cl)c1ccc(-c2cnc(C3CC3)o2)cc1 | 17.9% (inactive)
C=C(C=O)[C@@H]1CC[C@]2(CO)CC[C@]3(C)[C@H](CC[C@@H]4[C@@]5(C)CCCNC(C)(C)[C@@H]5CC[C@]43C)[C@@H]12 | 1.41% (active)
C=CCn1c(SCC(=O)Nc2ccc(C(=O)/C=C/c3cccc([N+](=O)[O-])c3)cc2)nnc1-c1c[nH]c2ccccc12 | 98.7% (inactive)
CNC(=O)c1c(NC(=O)c2cccc(C(F)(F)F)c2F)sc2c1CCC(=O)C2 | 14.2% (inactive)
COc1ccc(C2c3sc4c(C)cccc4c3Oc3nc(CC(=O)Nc4ccccc4)[nH]c(=O)c32)cc1 (centres undefined) | 74.9% (inactive)
COCCNc1ccc2ncc(C#Cc3cncc(C(=O)Nc4ccc(CN5CCN(C)CC5)c(C(F)(F)F)c4)c3)n2n1 | -54.1% (active)
CCN1CCN(C(=O)[C@]23CCC(C)(C)C[C@H]2C2=CC[C@@H]4[C@@]5(C)Cc6c([nH]c7ccccc67)C(C)(C)[C@@H]5CC[C@@]4(C)[C@]2(C)CC3)CC1 | 98.1% (inactive)
CCn1c(SCC(=O)Nc2cccc(C(=O)/C=C/c3ccc(C)cc3)c2)nc2ccccc2c1=O | 51.4% (inactive)
CN1c2ccccc2Sc2cc(C=C(C#N)C#N)ccc21 | 90.9% (inactive)
CN1CCN(Cc2ccc(NC(=O)c3cncc(C#Cc4cnn5cccnc45)c3)cc2C(F)(F)F)CC1 | 0.2% (active)
N#Cc1cccc(/C(N)=N/C(N)=N/c2nc3ccccc3s2)c1 | 22.9% (inactive)
NS(=O)(=O)c1ccc(Nc2nc(N/N=C/c3c[nH]c4ccccc34)nc(Nc3ccccc3)n2)cc1 | 49% (inactive)
N#C/C(=C\c1ccc(-c2ccc(Cl)cc2Cl)o1)c1ccc(F)cc1 | 93.5% (inactive)
O=C1/C(=C/C=C/c2ccco2)SC(=S)N1C1CCCCC1 | 92.2% (inactive)
O=C(Nc1cccc(Cl)c1)Nc1nc2ccc([N+](=O)[O-])cc2o1 | 7.83% (active)
COc1cccc(C(=O)Nc2cccc(C#Cc3cccc4[nH]nc(N)c34)c2)c1 | 34% (inactive)
COc1cc(OC)c(S(N)(=O)=O)cc1C(=O)/C=C/c1ccc(Cl)cc1 | -39.9% (active)

Structure (SMILES) | growth
COc1cc2nc(Cl)nc(Nc3cccc(C4=Nc5c(N)nc(N)nc5NC(c5ccc(Br)cc5)C4)c3)c2cc1OC (centres undefined) | 46.5% (inactive)
CC1=N[C@@H]2CN(C(=O)OC(C)(C)C)C[C@@H]2n2c1cc1ccccc1c2=O | 107% (inactive)
O=S(=O)(NCCNc1nccc(-n2cnc3ccccc32)n1)c1ccc(Br)cc1 | 110% (inactive)
Cc1cc(-c2ccc(Cl)cc2)n(Cc2nnc(SCC(=O)Nc3ccc(S(N)(=O)=O)cc3)n2C2CCCCC2)n1 | 107% (inactive)
COc1cc(OC)cc(C(=O)Nc2sc3c(c2C(N)=O)CCC(=O)C3)c1 | 18.6% (inactive)
COc1cccc2cc(-c3cc4ccccc4[nH]3)/c(=N\NC(=O)c3ccc(Cl)cc3)oc12 | 38.3% (inactive)
CC(C)(C)c1ccc(CC(=O)Nc2sc3c(c2C(N)=O)CCC(=O)C3)cc1 | 3.83% (active)
c1cn2c(ccc3nc(-c4cn[nH]c4)c4c(c32)CCCC4)n1 | 61.2% (inactive)
COc1cc(-c2nn(C(C)(C)C)cc2-c2ccnc(NCCCNS(=O)(=O)c3ccc(F)cc3)n2)ccc1Cl | 95.9% (inactive)
Clc1nc2ccccc2nc1-c1nnc(C2CCCCC2)o1 | 97.2% (inactive)
CCCn1cnc2c(c1=N)C(c1ccc(F)cc1)c1sc3c(CC)cccc3c1O2 (centres undefined) | 17.7% (inactive)
COc1ccc(-n2c(/C=C3\C(=O)Nc4ccccc43)ccc2CO)cc1 | 98.6% (inactive)
N#Cc1ccccc1Cn1c2nc(=N)c3ccccc3c-2nc2ccccc21 | 54.6% (inactive)
COc1cc2nc(Cl)nc(Nc3cccc(C4=Nc5c(N)nc(N)nc5NC(c5ccc(F)cc5)C4)c3)c2cc1OC (centres undefined) | 12.7% (inactive)
CCn1c2ccccc2c2cc(-n3nncc3-c3ccccc3)ccc21 | 21.3% (inactive)
CCCn1cnc2c(c1=N)C(c1ccc(Cl)cc1)c1sc3c(CC)cccc3c1O2 (centres undefined) | 25.5% (inactive)
Cc1ccc(C2=Nn3c(nnc3-c3ccccc3)SC2)cc1 | 13.3% (inactive)
Cc1ccc2sc3c(c2c1)OC(N)=C(C#N)C3c1ccc(Cl)cc1 (centres undefined) | 63.4% (inactive)
Cc1ccc(NC(=O)N[C@@H](Cc2cc(F)cc(F)c2)C(=O)NC2C(=O)N3C[C@H](O)C[C@H]3C(=O)N3CCCC[C@H]3C(=O)N[C@@H](CO)C(=O)N3C[C@H](C)C[C@H]3C(=O)O[C@H]2C)c(F)c1 (some centres undefined) | 44.6% (inactive)
